Screens (PubChem BioAssay)
HCV inhibitor: inhibitors of hepatitis C virus infection; Huh7.5.1 HCVcc-Cre infection, luciferase reporter, 44 h; Potency, µM (doses to about 41.8 µM), hits mostly inhibitors; actives 3.4% (n = 340,000)
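Infectious HCVcc-Cre (~0.5 moi) was added to cells just after compound, with cells seeded 4 h earlier at 1,000 per well. Luciferase activity after 44 h culture reported infection; substrate was incubated 15 min at room temperature before reading.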
SARS PLP yeast: inhibitors of SARS-CoV papain-like protease in yeast | S. cerevisiae expressing SARS-CoV PLpro, growth rescue | Potency, µM (series often up to 32.9 µM), usual class: activators | actives 0.19% (n = 330,000) | AID 485353; calls by dose curve; note: nearly all actives have a fitted effect of over 55% in size
AMA1-RON2 inh: inhibitors of Plasmodium falciparum AMA1-RON2 interaction; AlphaScreen AMA1-biotinylated RON2 peptide binding; Potency, µM (series often up to 58.2 µM), hits mostly inhibitors; actives 0.2% (n = 360,000); AID 720542; note: nearly all actives have a fitted effect of over 45% in size
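AMA1 (3D7) with his tag at 25 nM final met compounds first, then biotinylated RON2 peptide at 25 nM; detection used donor plus acceptor beads, 10 µg/mL apiece, read by AlphaScreen after 30 min at room temperature.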
Pf growth 48h: inhibits P. falciparum growth in the first generation, 48 h; actives 5.9% (n = 310,000); P. falciparum luciferase growth in erythrocytes, 48 h; Potency, µM (titrated, usually from 28.7 µM), hits mostly inhibitors
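Luciferase-expressing parasites in RBCs, 2% Hct / 0.1% parasitemia final; RPMI 1640 + 0.5% Albumax; 37 C, 5% CO2, one generation; luminescence read-out, lower signal = inhibition.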
Pf growth 96h: inhibits malaria parasite growth, 96 h. actives 6.9% (n = 320,000). Potency, µM (highest dose often 28.7 µM), actives largely listed as inhibitors. P. falciparum luciferase reporter growth, 96 h
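96 h incubation, 37 C, 5% CO2, of luciferase-reporter P. falciparum-infected RBCs (2% hematocrit, 0.05% parasitemia final) with test compounds; endpoint luminescence.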
NS1 function inh: inhibitors of influenza NS1 protein function | Potency, µM (doses to about 46.1 µM) | actives 0.4% (n = 270,000) | AID 2326; calls by dose curve; note: actives are rising curves; nearly all actives have a fitted effect of over 50% in size
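Recovery from NS1-induced slow growth read by OD600 in budding yeast switched to galactose assay medium (pH 6.0, -URA) at 1:100 dilution. Compound 23 nl per well; the matching strain lacking NS1 serves as control.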
Numbers stand for hits; i = inactive; ? = inconclusive; nt = not tested or not shown; [ ] = remark or other dose. Shown are actives, neighbours in structure and some others; about 12% of the full set was active somewhere. Unless noted, calls come from the whole dose curve; as a rule, active = well fitted curve in the direction sought with a large enough effect; inconclusive = small, poorly fitted or top-dose-only effect, or another doubt; inactive = no such curve, though single readings can be large; an effect the other way counts as inactive or inconclusive.

SMILES | HCV inhibitor | SARS PLP yeast | AMA1-RON2 inh | Pf growth 48h | Pf growth 96h | NS1 function inh
Cc1ccc(Cl)cc1NC(=S)N(CCCN1CCN(C)CC1)Cc1cccs1 | 6.3µM | i | i | i | i | i
Cc1c(-c2ccccc2)nc2ccccc2c1C(=O)Nc1ccncc1 | ? | i | i | 1.7µM | 0.33µM | i
Oc1ccccc1/C=N/Nc1cc(N2CCCC2)nc(N2CCCC2)n1 | ? | i | i | 2.1µM | i | i
Nc1c(CO)nnn1-c1ccccc1 | i | i | i | i | i | i
Cc1ccccc1Nc1nc(N)nc(CN(C)c2ccccc2)n1 | i | i | i | i | nt | i
CN(C)CCCN(C(=O)c1ccc(S(=O)(=O)N(C)C)cc1)c1nc2cc3c(cc2s1)OCO3 | i | i | i | ? | i | i
O=P(c1ccccc1)(c1ccccc1)c1nc(-c2ccccc2)oc1N1CCOCC1 | i | i | i | ? | ? | i
COc1ccc(NC(=O)CN(C)C(=O)C(C)N2C(=O)c3ccccc3C2=O)cc1 (stereo unspecified) | i | i | i | i | i | nt
Cc1nc(NC(=O)c2c(-c3ccccc3Cl)noc2C)sc1C | ? | i | i | ? | ? | i
O=C(Nc1cccc(Cl)c1)N1CCN2C(=O)c3ccccc3C12c1ccccc1 (stereo unspecified) | ? | ? | i | 17µM | 10µM | i
O=C(c1ccc(=O)[nH]n1)N1CCN(S(=O)(=O)c2ccc(C(F)(F)F)cc2)CC1 | i | i | i | ? | ? | nt
CCCCCC/C(=N/O)c1ccccn1 | i | i | i | 12µM | ? | i
CCn1c(SCc2ccc(C(=O)Nc3nccs3)cc2)nnc1-c1ccc(N)cc1 | ? | i | i | 10µM | nt | i
FC(F)(F)c1cccc(Cn2c3[n+](c4ccc(C(F)(F)F)cc42)CCCCC3)c1 | i | i | i | 4.15µM | ? | i
COc1ccc(-n2nnnc2C2(C)CCC(=O)N2Cc2ccccc2)cc1 (stereo unspecified) | nt | nt | i | nt | nt | nt
CN(C)C(=O)Oc1noc2cc(Cl)ccc12 | i | i | i | ? | 3.29µM | i
O=C(c1ccc(-c2cc(O)c3ncccc3c2)cc1)N1CCNCC1 | nt | i | nt | 9.3µM | 9.3µM | nt
COC(=O)c1ccc(NC(=O)c2cc(-c3ccncc3)nc3ccccc23)cc1 | 10µM | i | i | ? | ? | nt
COC(=O)C1=C(c2ccc(F)cc2F)C[C@@H]2CC[C@H]1N2C(=O)NCCO | i | i | i | i | i | nt
Cc1ccc(Cl)c(OC(=O)Cn2cnc3c2c(=O)n(C)c(=O)n3C)c1 | i | i | i | ? | i | nt
CNc1cncc(-c2ccc(OCCCN(C)C)nc2)n1 | nt | nt | i | nt | nt | nt
CN(C(=S)Nc1ccc(SC(F)F)cc1)C(c1ccccc1)c1ccccc1 | ? | i | i | 9.3µM | ? | i
C=CCN1C=CC(=O)CC1 | i | i | i | i | i | i
COc1ccccc1Nc1nc(N)nc(CN2CCN(c3ccccc3)CC2)n1 | ? | i | i | i | nt | i
Cc1nn(C)c(C)c1N=Cc1c(O)ccc2ccccc12 | i | i | i | nt | 8.3µM | i
SMILES | HCV inhibitor | SARS PLP yeast | AMA1-RON2 inh | Pf growth 48h | Pf growth 96h | NS1 function inh
O=C(c1cccs1)N1CCc2c([nH]c3ccccc23)C1c1ccc(Cl)cc1 (stereo unspecified) | ? | i | i | 10µM | 10µM | i
CCOC(=O)N1CC=C2C(C#N)=C(N)C(C#N)(C#N)[C@H](c3ccccc3OCC)[C@H]2C1 | i | i | i | i | nt | i
O=C(CN(c1ccc(F)cc1)S(=O)(=O)c1ccccc1)NCCSC1CCCCC1 | i | i | i | 6.6µM | ? | i
Oc1ccccc1CNc1cccc2cccnc12 | i | i | i | i | i | i
COc1ccc2c3c([nH]c2c1)[C@H]1C[C@@H]2[C@@H](C[C@@H](O)[C@H](OC)[C@H]2C(=O)O)CN1CC3 | nt | nt | nt | nt | nt | i
CC(C)N1CCN(c2ccncc2S(=O)(=O)N2CCN(C)CC2)CC1 | nt | nt | i | nt | nt | nt
CCOc1ccc(NC(=O)NC2CCS(=O)(=O)C2)cc1 (stereo unspecified) | i | i | i | i | i | i
CC(C)(CN1CCNCC1)NS(=O)(=O)c1ccc(Cl)cc1 | 4µM | i | i | 9.3µM | ? | nt
O=[N+]([O-])c1cc(S(=O)(=O)Nc2ccccc2)ccc1N1CCN(c2ccccc2)CC1 | 12.6µM | i | ? | ? | ? | i
CCCC[N+]12CCC(CC1)C(C(O)(c1ccccc1)c1ccccc1)C2 (stereo unspecified) | i | i | i | ? | 10µM | i
Cc1cccn2c(=O)c(/C=C(\C#N)C(N)=O)c(Oc3ccccc3)nc12 | i | i | i | ? | i | i
COc1ccc(NC(=O)Cc2ccc(Cl)c(Cl)c2)cn1 | i | i | i | i | ? | nt
O=C(Nc1cccnc1)c1cc(Br)c(Br)s1 | i | i | i | ? | 12µM | nt
CCCCCCCCCCOC(=O)Cn1c(COc2ccccc2OC)[n+](C)c2ccccc21 | 14µM | i | i | 1.7µM | ? | i
Cc1ccc(C(c2nnnn2CC2CCCO2)N2CCN(Cc3ccccc3)CC2)cc1 (stereo unspecified) | i | i | i | i | ? | i
c1ccc(Nc2ncnc3sc4c(c23)CCC4)cc1 | ? | i | i | i | i | i
O=C(Cc1ncc(C(F)(F)F)cc1Cl)NCc1ccco1 | i | i | i | i | i | nt
COc1ccccc1CCC(=O)Nc1ccc(OC)c(S(=O)(=O)N2CCOCC2)c1 | i | i | i[11.6 µM] | i | ? | nt
CCCCCCCCCCCCCCCC(=O)OC(CC(=O)O)C[N+](C)(C)C (stereo unspecified) | i | nt | i | i | i | ?
CCOC(=O)C1(Cc2ccccc2)CCCN(Cc2ccncc2)C1 (stereo unspecified) | i | i | i | 9.3µM | i | i
COc1ccc2ncc(S(=O)(=O)c3ccccc3)c(N3CCN(c4ccccc4)CC3)c2c1 | ? | i | i | 7.4µM | 13µM | i
CCOC(=O)CSc1nnc(CCCCCN2C(=O)c3cccc4cccc(c34)C2=O)o1 | i | i | i | ? | i | i
COc1ccc(N/C=C\C(=O)c2ccc3c(c2)OCO3)cc1OC | i | i | i | i | 4.7µM | i
COc1ccc([N+](=O)[O-])cc1/C=N/Nc1nc(N2CCCCC2)nc(N2CCCCC2)n1 | 20µM | i | i | ? | i | nt
Cc1csc(=O)n1CC(=O)OCC(=O)c1ccc(Br)cc1 | i | i | i | i | i | nt
